Measured values: ChEMBL document CHEMBL3433997, “St. Jude Leishmania screening dataset” (2016)

Each compound was assayed against Hexose transporter 1 (Plasmodium falciparum) (UniProt O97467) (assay: ST_JUDE_LEISH: Cytotoxicity at 2uM final concentration against transgenic Leishmania Mexicana promastigotes LmPfHT that are glucose transport deficient and complemented with the Plasmodium falciparum hexose transporter. Activity is measured by DNA content using SYBR green in vitro).
Type: functional

In order of falling inhibition:
1. COc1cc(CNCCCNc2nc(=O)c3sccc3[nH]2)c2[nH]cc(Cl)c2c1  96.7%
2. CC(Cc1ccc(COc2ccc(CC(CO)NCCc3cccc(Cl)c3)cc2)cc1)NCCc1cccc(Cl)c1 (stereo not given)  38.4%
3. CN(C)CCCN1CCN(C(=O)c2cc3cc(-c4ccccc4)ccc3n2S(=O)(=O)c2ccccc2)CC1  24.3%
4. COc1cc(-n2cnc3cc(-c4ccc([N+](=O)[O-])cc4)sc3c2=O)ccc1OCCN1CCCC1  20%
5. COc1ccc(NC(=O)[C@H](CC(C)C)Nc2cc(C)nc(Nc3ccccc3)n2)cc1  15.8%
6. Cc1cccc2nc(-c3cccc(-c4ccc(NC(=O)Cc5ccon5)cc4)c3)[nH]c12  12.3%
7. CCNC(=O)Nc1ccc(N(C)c2ccnc(Nc3ccc(CS(C)(=O)=O)cc3)n2)cc1  12.2%
8. CC(C)CCn1c(Sc2ccc(C#N)c([N+](=O)[O-])c2)nnc1-c1ccc(Cl)cc1  9.73%
9. Cc1cc(N[C@@H](Cc2ccccc2)C(=O)NCCc2ccccc2)nc(NCCOc2ccccc2)n1  5.84%
10. CN1CCc2cc(I)c(O)cc2C1Cc1ccccc1Cl (stereo not given)  3.88%
11. CC(Cc1ccc(C(=O)N2CCN(C(=O)c3ccc(CC(C)NCCc4cccc(Cl)c4)cc3)CC2)cc1)NCCc1cccc(Cl)c1 (stereo not given)  3.6%
12. COc1ccc2[nH]ccc(=NN=Cc3ccc(Cl)cc3)c2c1  3.19%
13. COc1ccc2nc(C)cc(N/N=C/c3ccccc3[N+](=O)[O-])c2c1  2.99%
14. CCCCCC(C)C(C)c1cc(O)c2c(c1)OC(C)(C)CC2(O)c1ccccn1 (stereo not given)  2.79%
15. CN1CCN(CCCN(Cc2ccc(-c3cccc(CNCc4ccc5c(c4)OCO5)c3)cc2)C(=O)NCCc2ccccc2)CC1  2.67%
16. c1ccc(CN2CCC(NCc3ccccc3-c3cccc(CNC4CCCC4)c3)CC2)cc1  2.62%
17. COc1ccc(-c2cccc(NC(=O)c3cccc(Cl)c3)c2)cc1CN1CCNCC1  2.6%
18. Cc1ccc(-c2cncc(-c3cc(NC4CCN(Cc5ccccc5)CC4)nc(-c4ccccc4)n3)c2)cc1  2.36%
19. CC1(C)NC(N)=NC(=N)N1OCOc1ccc(Cl)cc1  1.85%
20. COc1cc2c(cc1OCCN1CCC(N3CCCCC3)CC1)N(C(=O)/C=C/c1ccccc1Cl)CC2  1.79%
21. O=C(C=Cc1ccc(Cl)c(Cl)c1)NCCCCCN1CCC(CCNC(=O)C(c2ccccc2)c2ccccc2)CC1  1.79%
22. COc1cc(-c2ccc3c(-c4ccc(C(=O)N5CCN(C)CC5)cc4)n[nH]c3n2)cc(OC)c1OC  1.78%
23. O=C(Nc1ccc2ccccc2c1)N1CCC(NCc2cccc([N+](=O)[O-])c2)CC1  1.61%
24. CCCCCCN1CCN(Cc2cccc(NC(=O)c3cc4ccccc4o3)c2)CC1  1.56%
25. COCCCNc1nc2cc(OC)c(OC)cc2c2nc(-c3ccccc3)nn12  1.16%
26. COc1cc2nc(N3CCC(CNC(=O)c4ccc(-c5ccc(C(=O)N(C)C)cc5O)cc4)CC3)nc(N)c2cc1OC  1.14%
27. CC1(C)CCNc2cc(NC(=O)c3ccc(-c4ncccc4C(F)(F)F)cc3)ccc21  1.14%
28. O=S(=O)(Nc1cc2c(cc1O)CCN(C1CCC1)CC2)c1ccc(Oc2ccc(F)cc2)cc1  1.02%
29. CN1CCC(C(=O)N(Cc2ccc(-c3ccc(CNCCc4ccccc4)cn3)cc2)Cc2cccc(F)c2)CC1  0.98%
30. N#Cc1c(N)nc(SCC(=O)Nc2cc(C(F)(F)F)ccc2Cl)c(C#N)c1-c1cccs1  0.77%
31. COc1ccc(Nc2nccc(N3CCC(NC(=O)Nc4cccc(OC)c4)C3)n2)cc1 (stereo not given)  0.74%
32. CCn1c(Sc2ccc([N+](=O)[O-])c(C#N)c2)nnc1-c1cccc(Cl)c1  0.29%
33. CC(C)CCN1CCCN(Cc2cccc(NC(=O)c3ccc(-c4ccccc4)cc3)c2)CC1  0.14%
34. COc1ccc2ncc(F)c([C@H](O)CN3CCC(NCc4ccc5c(c4)NC(=O)CS5)CC3)c2c1  -0.25%
35. O=C(Cc1ccc(NC(=O)c2ccc(O)c(-c3ccc(Cl)c(Cl)c3)c2)cc1)NCCN1CCOCC1  -1.17%
36. C[C@@H](C(=O)N1CCOCC1)N1CC[C@H](NS(=O)(=O)c2ccc3ccnc(N)c3c2)C1=O  -1.24%
37. Clc1ccc(-c2cnc3ccc(NCCc4cccnc4)nn23)cc1  -1.47%
38. C=Cc1cc(NC(=O)N2CCc3cc(OC)c(C(F)(F)F)cc32)cc(-c2cccnc2)c1  -1.84%
39. CC(=O)Nc1ncc(C(=O)Nc2ccc(-c3cccc(-c4nc5cc(C(F)(F)F)ccc5[nH]4)c3)cc2)s1  -2.1%
40. CC(C)(C)c1ccc(CN2CCC(NC(=O)c3ccc(-c4ccccc4F)s3)CC2)cc1  -2.65%

These compounds were tested against Glucose transporter (Leishmania mexicana) (UniProt O61059) (assay: ST_JUDE_LEISH: Cytotoxicity at 2uM final concentration against transgenic Leishmania Mexicana promastigotes LmGT2 that are glucose transport deficient and complemented with the L. Mexicana glucose transporter 2. Activity is measured by DNA content using SYBR green in vitro).
Type: functional

In order of falling inhibition:
1. COc1cc(CNCCCNc2nc(=O)c3sccc3[nH]2)c2[nH]cc(Cl)c2c1  87.6%
2. CC(Cc1ccc(COc2ccc(CC(CO)NCCc3cccc(Cl)c3)cc2)cc1)NCCc1cccc(Cl)c1 (stereo not given)  69.3%
3. COc1cc(-n2cnc3cc(-c4ccc([N+](=O)[O-])cc4)sc3c2=O)ccc1OCCN1CCCC1  16%
4. COc1ccc(NC(=O)[C@H](CC(C)C)Nc2cc(C)nc(Nc3ccccc3)n2)cc1  14.9%
5. Cc1cccc2nc(-c3cccc(-c4ccc(NC(=O)Cc5ccon5)cc4)c3)[nH]c12  10.8%
6. CCNC(=O)Nc1ccc(N(C)c2ccnc(Nc3ccc(CS(C)(=O)=O)cc3)n2)cc1  9.58%
7. c1ccc(CN2CCC(NCc3ccccc3-c3cccc(CNC4CCCC4)c3)CC2)cc1  7.14%
8. CC(Cc1ccc(C(=O)N2CCN(C(=O)c3ccc(CC(C)NCCc4cccc(Cl)c4)cc3)CC2)cc1)NCCc1cccc(Cl)c1 (stereo not given)  5.54%
9. COc1cc(-c2ccc3c(-c4ccc(C(=O)N5CCN(C)CC5)cc4)n[nH]c3n2)cc(OC)c1OC  5.3%
10. CC(C)CCn1c(Sc2ccc(C#N)c([N+](=O)[O-])c2)nnc1-c1ccc(Cl)cc1  4.99%
11. CC1(C)NC(N)=NC(=N)N1OCOc1ccc(Cl)cc1  4.23%
12. CN1CCC(C(=O)N(Cc2ccc(-c3ccc(CNCCc4ccccc4)cn3)cc2)Cc2cccc(F)c2)CC1  4.08%
13. CN1CCN(CCCN(Cc2ccc(-c3cccc(CNCc4ccc5c(c4)OCO5)c3)cc2)C(=O)NCCc2ccccc2)CC1  3.58%
14. CCCCCC(C)C(C)c1cc(O)c2c(c1)OC(C)(C)CC2(O)c1ccccn1 (stereo not given)  3.05%
15. CN(C)CCCN1CCN(C(=O)c2cc3cc(-c4ccccc4)ccc3n2S(=O)(=O)c2ccccc2)CC1  2.85%
16. CN1CCc2cc(I)c(O)cc2C1Cc1ccccc1Cl (stereo not given)  2.59%
17. Cc1cc(N[C@@H](Cc2ccccc2)C(=O)NCCc2ccccc2)nc(NCCOc2ccccc2)n1  2.55%
18. Cc1ccc(-c2cncc(-c3cc(NC4CCN(Cc5ccccc5)CC4)nc(-c4ccccc4)n3)c2)cc1  1.96%
19. COc1cc2c(cc1OCCN1CCC(N3CCCCC3)CC1)N(C(=O)/C=C/c1ccccc1Cl)CC2  1.83%
20. CCCCCCN1CCN(Cc2cccc(NC(=O)c3cc4ccccc4o3)c2)CC1  1.59%
21. COCCCNc1nc2cc(OC)c(OC)cc2c2nc(-c3ccccc3)nn12  0.85%
22. O=C(C=Cc1ccc(Cl)c(Cl)c1)NCCCCCN1CCC(CCNC(=O)C(c2ccccc2)c2ccccc2)CC1  0.8%
23. O=C(Nc1ccc2ccccc2c1)N1CCC(NCc2cccc([N+](=O)[O-])c2)CC1  0.78%
24. CC1(C)CCNc2cc(NC(=O)c3ccc(-c4ncccc4C(F)(F)F)cc3)ccc21  0.73%
25. O=S(=O)(Nc1cc2c(cc1O)CCN(C1CCC1)CC2)c1ccc(Oc2ccc(F)cc2)cc1  0.51%
26. COc1ccc(Nc2nccc(N3CCC(NC(=O)Nc4cccc(OC)c4)C3)n2)cc1 (stereo not given)  0.51%
27. N#Cc1c(N)nc(SCC(=O)Nc2cc(C(F)(F)F)ccc2Cl)c(C#N)c1-c1cccs1  0.5%
28. COc1ccc2[nH]ccc(=NN=Cc3ccc(Cl)cc3)c2c1  0.32%
29. Clc1ccc(-c2cnc3ccc(NCCc4cccnc4)nn23)cc1  0.12%
30. CC(C)CCN1CCCN(Cc2cccc(NC(=O)c3ccc(-c4ccccc4)cc3)c2)CC1  -0.09%
31. COc1ccc2nc(C)cc(N/N=C/c3ccccc3[N+](=O)[O-])c2c1  -0.41%
32. COc1ccc(-c2cccc(NC(=O)c3cccc(Cl)c3)c2)cc1CN1CCNCC1  -0.77%
33. CCn1c(Sc2ccc([N+](=O)[O-])c(C#N)c2)nnc1-c1cccc(Cl)c1  -1.08%
34. C=Cc1cc(NC(=O)N2CCc3cc(OC)c(C(F)(F)F)cc32)cc(-c2cccnc2)c1  -1.09%
35. COc1cc2nc(N3CCC(CNC(=O)c4ccc(-c5ccc(C(=O)N(C)C)cc5O)cc4)CC3)nc(N)c2cc1OC  -1.24%
36. O=C(Cc1ccc(NC(=O)c2ccc(O)c(-c3ccc(Cl)c(Cl)c3)c2)cc1)NCCN1CCOCC1  -1.61%
37. COc1ccc2ncc(F)c([C@H](O)CN3CCC(NCc4ccc5c(c4)NC(=O)CS5)CC3)c2c1  -1.73%
38. CC(C)(C)c1ccc(CN2CCC(NC(=O)c3ccc(-c4ccccc4F)s3)CC2)cc1  -2.5%
39. CC(=O)Nc1ncc(C(=O)Nc2ccc(-c3cccc(-c4nc5cc(C(F)(F)F)ccc5[nH]4)c3)cc2)s1  -2.74%
40. C[C@@H](C(=O)N1CCOCC1)N1CC[C@H](NS(=O)(=O)c2ccc3ccnc(N)c3c2)C1=O  -4.28%
